# Reference: PubChem BioAssay (NCI)
# Compounds without any hit were thinned out: in the full panel of roughly 83,000, 20% have a hit.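 Single-dose data. Exposure time 48 hours. Values below 10 considered active.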 Values without a mark were called inactive. The source made the active and inactive calls.
# Tests used:
# Assay in all cases: NCI-60 one-dose screen, 48 h (100 = growth as untreated, 0 = no growth, -100 = all killed)
# Conditions in all cases: 10 µM unless noted
# NCI-H23 lung = test system: NCI-H23 lung
# NCI-H226 lung = test system: NCI-H226 lung
# NCI-H322M lung = test system: NCI-H322M lung
# HOP-62 NSCLC = test system: HOP-62 NSCLC
# NCI-H460 lung = test system: NCI-H460 lung
# HOP-92 NSCLC = test system: HOP-92 NSCLC
# NCI-H522 lung = test system: NCI-H522 lung
# A549/ATCC NSCLC = test system: A549/ATCC NSCLC
# 786-0 renal = test system: 786-0 renal
# COLO 205 colon = test system: COLO 205 colon
SMILES,growth (NCI-H23 lung),growth (NCI-H226 lung),growth (NCI-H322M lung),growth (HOP-62 NSCLC),growth (NCI-H460 lung),growth (HOP-92 NSCLC),growth (NCI-H522 lung),growth (A549/ATCC NSCLC),growth (786-0 renal),growth (COLO 205 colon)
O=C(C1=Cc2cc3ccccc3n2Cc2cnnn21)c1ccc(O)cc1,75.6%,85.1%,89.4%,55.7%,27.8%,84.4%,36.7%,50.7%,81.8%,75.5%
O=C(CCCCCNC(=O)c1cc(=O)c(O)co1)Nc1ccccc1,99.1%,105%,97.2%,115%,111%,99.8%,90.9%,97.6%,97.5%,120%
C=C1C(=O)O[C@H]2[C@H]1CC/C(COC(=O)NCc1ccc(Cn3c(=O)sn(-c4ccc(C#N)cc4)c3=O)cc1)=C\CC[C@@]1(C)O[C@@H]21,78.2%,95.5%,104%,92.2%,104%,26.1%,-28% (active),96.7%,66.1%,38.1%
COc1ccc(N2CCN(C(=O)c3sc4nc(C)c(Br)c(C)c4c3N)CC2)cc1,99.4%,74.2%,88%,80%,105%,88.9%,89.2%,91.1%,99.7%,107%
CCOC(=O)c1c(C)c2c(n1Cc1ccccc1)CSCC2=O,4.82% [100 µM] (active),-5.37% [100 µM] (active),36.4% [100 µM],-25.9% [100 µM] (active),-21.1% [100 µM] (active),-19.4% [100 µM] (active),16.5% [100 µM],20.2% [100 µM],-11.2% [100 µM] (active),-53.3% [100 µM] (active)
Nc1nc(N)c2c(n1)NC(c1ccc(Cl)cc1)C1CCc3ccccc3C1=N2 (stereo not given),47.2%,60.2%,71.7%,84.2%,22.7%,94.3%,76.7%,64%,64.4%,51.6%
O=C(O)[C@@H](Cc1ccc2ccccc2c1)NC(=O)n1c2ccccc2c2ccccc21,34.8%,85.9%,49%,31.3%,9.11% (active),39.5%,-7.97% (active),44.3%,27.7%,-35.2% (active)
O=S(=O)(NCCCNc1nccc(-c2c(-c3cccc(F)c3)nc3occn23)n1)c1ccc(F)cc1,84.4%,39.6%,73.2%,63.7%,52.7%,61.4%,38.7%,31.1%,66%,17.7%
CN1CCN(CCOc2ccc(-c3cnc4c(-c5ccc(F)cc5)cnn4c3)cc2)CC1,67%,104%,75%,72.6%,-1.23% (active),54.9%,64.1%,27.3%,60.3%,-51.7% (active)
CCOC(=O)c1c(C)nc2ccccc2c1/C=C/c1cccs1,57.6%,72.4%,89.1%,84.7%,85.2%,68.6%,57%,64.9%,89.7%,84.5%
CCN1C(=O)N(CC)C2C1NN=c1s/c(=C\c3ccc[nH]3)c(=O)n12 (stereo not given),42.9%,68%,36.5%,25.9%,4.38% (active),54.2%,-15.6% (active),7.44% (active),31%,4.65% (active)
O=C(N/N=C\c1ccccc1S(=O)(=O)O)N/N=C/c1ccccc1S(=O)(=O)O,102%,105%,99.3%,101%,98.5%,96.8%,98.5%,97.9%,95%,106%
COc1ccc(C2CC(c3cc(OC)c(OC)c(OC)c3)=NO2)cc1OCCCCOc1cc2c(cc1OC)C(=O)N1CCC[C@H]1C=N2 (stereo not given in full),-16% (active),-0.71% (active),17.4%,22.8%,-14.8% (active),20.3%,-32.5% (active),20%,-35.3% (active),-32.9% (active)
Cn1cc(-c2csc(-c3c[nH]c4ccc(F)cc34)n2)c2ccnc(Cl)c21,64.2%,62.1%,80.6%,98.2%,36.7%,71.5%,79.4%,64.3%,57.6%,52.2%
COc1ccc(/C=C/c2c(C(=O)/C=C/c3ccccc3)c(C)nc3ccccc23)cc1,20%,45.5%,28.4%,-13.9% (active),-48.1% (active),66.2%,-24.5% (active),20.2%,13.5%,3.63% (active)
CS(=O)(=O)Nc1cc(-c2ccc3ncc(C#N)c(Nc4ccc(F)c(Cl)c4)c3c2)cnc1Cl,-11.7% (active),-0.649% (active),5.43% (active),1.41% (active),6.16% (active),-1.46% (active),-18.1% (active),5.08% (active),6.73% (active),-53.5% (active)
CC1C=CC(OC(=O)C(C)(O)CCC(O)(C(=O)OC2CC(O)C(C(C)C)CC2(C)O)C(C)C)(C(C)C)CC1 (stereo not given),-70.5% [4.63 µM] (active),-48.6% [4.63 µM] (active),-89.9% [4.63 µM] (active),-68.7% [4.63 µM] (active),-69.3% [4.63 µM] (active),-67.1% [4.63 µM] (active),-76.7% [4.63 µM] (active),-78.2% [4.63 µM] (active),-88.5% [4.63 µM] (active),-68.3% [4.63 µM] (active)
COc1cc(-c2nc3cc(Cl)c(Cl)cc3[nH]2)ccc1OCC(=O)N=Nc1c(O)[nH]c2ccc(Cl)cc12,-3.62% (active),30.4%,35.2%,-36.7% (active),5.88% (active),-19.7% (active),4.94% (active),45.8%,2.74% (active),-63.3% (active)
CN(C)c1ccc(-c2ccc3c(c2)c(-c2ccccc2)nc(=O)n3C)cn1,71%,77.2%,60.9%,36.8%,19.7%,-45.4% (active),7.96% (active),45.8%,26.2%,28.1%
Cc1ccc(/C=C/C(=O)c2ccc(-n3cc(CN4CCN(c5cc6c(cc5F)c(=O)c(C(=O)O)cn6C5CC5)CC4)nn3)cc2)cc1,81.5%,84.6%,94.3%,81.3%,89.7%,76.2%,88.6%,93.5%,64.9%,101%
CNC1=C([N+](=O)[O-])C(c2ccc(OC)cc2)C(C#N)=C(c2cccs2)O1 (stereo not given),103%,99.8%,103%,99.6%,109%,125%,102%,102%,110%,111%
COc1cccc(/C=N/NC(=O)c2ccccc2N2CCCC2)c1O,53.3%,71.7%,49.6%,46.9%,20.9%,47.6%,-34.1% (active),70.5%,53.4%,54.3%
Cc1ccc(-c2nc3nc(-c4ccccc4)nc(N4CCCN(S(C)(=O)=O)CC4)c3o2)cc1,86.6%,58.1%,93.9%,66.5%,4.39% (active),84.9%,78.8%,38.8%,87.7%,86.5%
CCCCNc1cc(-c2cn[nH]c2-c2cc(C)cc(OC)c2)nc(-c2cccnc2)n1,101%,87.4%,86.9%,95.6%,99.7%,68.2%,81.2%,94.3%,68.2%,99.5%
COc1ccc(/C=C2\COc3ccc(O)cc3C2=O)cc1,109%,104%,100%,103%,104%,110%,37.7%,97.8%,92.2%,110%
O=C1/C=C/[C@@H](O)[C@@H]2C[C@@H](O)C[C@H]2/C=C/CCC[C@H](CCO)O1,10.2%,-38.9% (active),29.3%,31%,15.9%,-7.37% (active),-12.4% (active),17.7%,-51.7% (active),-66.9% (active)
